Screening data (PubChem BioAssay)
LT uptake inh: anthrax lethal toxin internalization inhibition; Cells, anthrax lethal toxin internalization, FRET ratio (460/530); actives 0.67% (n = 70,000); Potency, µM (doses to about 40 µM), for the others: at the top dose activity change, negative = inhibition, hits mostly inhibitors; AID 912; also: % is scaled to controls: 0 for no effect and ±100 for the full control effect; nearly all actives have a fitted effect of over 50% in size
AmpC inh det: AmpC beta-lactamase inhibition, detergent assay. P00811. purified AmpC, nitrocefin hydrolysis with detergent. Potency, µM (doses to about 28.7 µM), for inactives: top-dose activity change, negative = inhibition. actives 0.09% (n = 71,000). AID 584; active = well fitted curve in the direction sought with a large enough effect; inconclusive = small, poorly fitted or top-dose-only effect; also: % is scaled to controls: 0 for no effect and ±100 for the full control effect
Target sequence (P00811 whole entry, looked up): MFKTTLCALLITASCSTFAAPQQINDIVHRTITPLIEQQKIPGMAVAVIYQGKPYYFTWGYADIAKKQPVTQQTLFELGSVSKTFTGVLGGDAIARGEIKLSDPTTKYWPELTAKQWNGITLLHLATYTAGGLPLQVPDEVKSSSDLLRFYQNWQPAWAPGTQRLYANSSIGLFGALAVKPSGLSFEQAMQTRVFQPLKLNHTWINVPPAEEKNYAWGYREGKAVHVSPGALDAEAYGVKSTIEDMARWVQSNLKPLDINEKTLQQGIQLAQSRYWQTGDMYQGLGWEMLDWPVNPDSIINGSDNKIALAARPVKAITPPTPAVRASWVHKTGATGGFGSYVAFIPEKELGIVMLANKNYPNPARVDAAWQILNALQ
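E. coli AmpC (5.3 nM) in 20 mM phosphate pH 7.0 with 0.01% Triton X-100, preincubated 15 min RT with compound; nitrocefin (2 uL of 800 uM stock) hydrolysis followed by 480 nm absorbance every 20 s over 4 min.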
Prx2 Sm inh: inhibitors of Schistosoma mansoni peroxiredoxin 2. actives 0.07% (n = 65,000). AID 448. S. mansoni Prx2 activity coupled to TGR/GSH (TGR is thioredoxin glutathione reductase), NADPH fluorescence loss, qHTS. Potency, µM
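Enzyme mix: 100 uM NADPH, 25 nM TGR, 700 uM GSH, 50 nM Prx2 in 100 mM phosphate pH 7.4, 10 mM EDTA, 0.01% Tween-20. 15 min RT with compound; NADPH/GSH added, H2O2 starts reaction; NADPH fluorescence read 8 min.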
AmpC inh no det: AmpC beta-lactamase inhibition, detergent-free assay; P00811; AmpC nitrocefin hydrolysis, absorbance 480 nm, no detergent; Potency, µM (highest dose often 28.7 µM), for the others: at the highest dose activity change, negative = inhibition; actives 1.8% (n = 71,000); AID 585; also: % of control where 0% means no effect
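Enzyme, pH 7.0 phosphate. Compound titrations were pre-incubated with AmpC for 15 min at room temperature before nitrocefin (stock 800 uM) addition; product formation was recorded at 480 nm every 20 s for 4 min.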
Starred values were filed as active, the others as inactive; u = inconclusive; x = not tested or not shown; ! = repeats disagree; [ ] = another dose, or the depositor's remark. Shown are actives, neighbours in structure and some others; about 2.6% of the full set was active somewhere. Unless noted, calls follow the shape of the full dose curve. Potency is read from the fitted curve at half-maximal effect.

SMILES	LT uptake inh	AmpC inh det	Prx2 Sm inh	AmpC inh no det
C[C@@]12CC[C@H](O)C[C@@H]1CC[C@H]1[C@H]2C[C@@H](O)[C@]2(C)[C@@H](C3=CC(=O)OC3)CC[C@@]12O	u	7.4%	>11.4	-10.2%
[O-][N+](=Nc1ccccc1)c1ccccc1	-6.3%	9.7%	x	-8.2%
CC1=NCCc2c1[nH]c1cc(O)ccc21	u	1.2%	>57	12.6µM*!
COc1ccc(CCNc2nc(N3CCCCC3)nc(N3CCCCC3)n2)cc1OC	6.31µM*	-6.7%	>57	91.5%
Cn1c(NCc2ccccc2Cl)nc2ccccc21	-23.9%	10.4%	>57	3.98µM*[single pt active]
NS(=O)(=O)c1ccc(CCNC(=O)C2CCCN(S(=O)(=O)c3cccnc3)C2)cc1 (stereo not given)	-9.9%	12.6%	>57	3.98µM*[single pt active]
CCOc1ccccc1NC1c2ccccc2C(=O)N1c1ccc(C)cn1 (stereo not given)	-26.1%	12.7%	>57	-3.1%
O=C(NCc1ccc2c(c1)OCO2)C1CCC(CNc2c(N3CCCCC3)c(=O)c2=O)CC1 (stereo not given)	u	11.0%	>57	3.98µM*[single pt active]
O=C(O)CCCN1CCCCC1	-6.7%[8 µM]	-4.8%[5.75 µM]	>57	9.9%[5.75 µM]
COc1ccc(S(=O)(=O)Cc2ccc(C(=O)N3CCC(C(N)=O)CC3)o2)cc1	8.7%	5.5%	>57	5.7%
COc1cc(C2CC(=O)N3CN(Cc4ccco4)CSC3=C2C#N)ccc1OCc1ccccc1 (stereo not given)	u	9.4%	>57	3.98µM*[single pt active]
Cc1cc(NC(=O)CSc2c3c(nc4ccccc24)CCC3)no1	u	12.1%	>57	3.98µM*[single pt active]
CCN(CC)CCNC(=O)c1cc2c(=O)n(C)c3ccccc3c2n1C	u	9.2%	>57	u
COc1ccc(Cn2c(=O)[nH]c3cc(C(=O)NCCCN4CCCCC4)ccc3c2=O)cc1	5.6%	1.8%	>57	23.8%
COCCn1c(=O)c(-c2ccc(Cl)cc2)nc2cnc(N3CCNCC3)nc21	u	-0.7%	>57	63.5%
O=C1CCc2cc(S(=O)(=O)NC(Cc3ccccc3)C(=O)NC3CCCC3)ccc2N1 (stereo not given)	-16.7%	14.5%	>57	3.98µM*[single pt active]
Nc1nc(C(=O)O)c(N=Nc2ccccc2)c(=O)[nH]1	-6.3%[8 µM]	-2.3%[5.75 µM]	>57	-15.8%[5.75 µM]
O=C(Nc1ccccc1)OC[C@H](CN1CCCCC1)OC(=O)Nc1ccccc1	2.0%[3.58 µM]	-2.0%[12.8 µM]	>57	10.6%[12.8 µM]
CN(C(=O)c1ccc2c(=O)n3c(nc2c1)CCCCC3)c1ccccc1	13.5%	0.2%	>57	40.1%
COc1ccccc1C(=O)Nc1ccc2c(c1)OCCO2	0.8%	-1.5%	>57	-2.2%
CN(C)[C@@H]1C(=O)C(C(N)=O)=C(O)[C@]2(O)C(=O)C3=C(O)c4c(O)cccc4[C@](C)(O)[C@H]3C[C@@H]12	-12.5%[8 µM]	-10.1%[5.75 µM]	>57	-10.1%[5.75 µM]
COc1cccc(C2CC(c3c(F)cccc3Cl)n3nc(N)nc3N2)c1 (stereo not given)	-18.3%	-2.0%	>57	35.2%
Cc1cn([C@H]2C=C[C@H](CO)O2)c(=O)[nH]c1=O	5.4%	-2.7%	>57	-0.9%
Cc1ccc2c(c1)NC(=O)C(CC(=O)NCCCN1CCCCC1C)O2 (stereo not given)	-11.5%	9.7%	>57	25.2%
O=C1C2CC=CCC2C(=O)N1SC(Cl)(Cl)Cl (stereo not given)	3.16µM*	-3.5%	x	u
SMILES	LT uptake inh	AmpC inh det	Prx2 Sm inh	AmpC inh no det
COc1cccc(C2CC(c3c(Cl)cccc3Cl)n3nc(N)nc3N2)c1 (stereo not given)	3.5%	13.0%	>57	3.98µM*[single pt active]
Cc1nn(C)c(C)c1S(=O)(=O)N1CCCC(C(=O)NC2CCCCCC2)C1 (stereo not given)	-16.9%	13.2%	>57	3.98µM*[single pt active]
CN(C)c1ccc(-c2ccc3ncnc(-n4ccnc4)c3c2)cc1	7.94µM*	11.0%	>11.4	77.8%
Cc1c(-c2nc(N)nc(Nc3ccccc3)n2)oc2ccccc12	12.6µM*	-6.2%	>57	98.5%
O=C(O)[C@@H]1[C@@H](C(=O)NCc2ccccn2)[C@@H]2C=C[C@@H]1O2	u	-0.3%[5.75 µM]	>57	-7.3%[5.75 µM]
O=C1Nc2ccccc2C(O)(C(=O)NCc2ccco2)N1c1ccc(Cl)c(Cl)c1 (stereo not given)	7.94µM*	-2.6%	>57	-6.1%
C[C@@H](CN1CCC(Cc2ccccc2)CC1)[C@H](O)c1ccc(O)cc1	11.7%	-1.3%	>57	-10.8%
COc1ccccc1OCCn1cc(C(=O)c2ccco2)c2ccccc21	10µM*	6.2%	>57	5.8%
O=C(NCc1ccco1)C1CCN(c2ccc(N3CCOCC3)nn2)CC1	5.1%	11.4%	>57	3.98µM*[single pt active]
CCc1cccc2c3c([nH]c12)[C@](CC)(CC(=O)O)OCC3	4.9%	-2.8%	>57	3.4%
